In the library only some 32% were active in any assay of this set; here they are far more common.
CYP2C9 inh – blockers of cytochrome P450 2C9 activity – biochemical, luminescence, ADME assay, primary screen; CYP2C9 Supersomes, luciferin-H conversion; hit rate 20% among 96,000; P11712; inhibition, % at 5 µM; AID 777, 2007;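 active = blocking of liver enzyme CYP2C9 beyond about 50% at 5 µM, limit read from the data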
PostGolgi yeast – phenotypic screen on post-Golgi transport, primary screen | post-Golgi transport phenotypic cell assay | inhibition, % at 10 µM | hit rate 0.9% among 98,000 | AID 739, 2007;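 note: yeast cells grown in 1536-well plates; yeast grown about 18 h at 30C before absorbance read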
PostGolgi ctrl – growth inhibition of yeast control strain, primary screen, counter-screen for post-Golgi transport modulator project. efflux-deficient yeast background strain, growth absorbance A615, 16 h. inhibition, % at 10 µM. hit rate 5% among 98,000. AID 738, 2007
CYP2C19 inh – blockers of cytochrome P450 2C19 activity – biochemical, luminescence, ADME assay, primary screen. inhibition, % at 5 µM. hit rate 21% among 96,000. AID 778, 2007. CYP2C19 Supersomes, luciferin-H EGE luminescence, 30 min;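 active = CYP2C19 inhibition above a set limit at 5 µM in the primary screen, cut at about 50% in these data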;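 note: plate controls were negative control wells for no effect and 2.5 mM tranylcypromine positive control for full effect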
Target sequence (P33261 whole entry, looked up): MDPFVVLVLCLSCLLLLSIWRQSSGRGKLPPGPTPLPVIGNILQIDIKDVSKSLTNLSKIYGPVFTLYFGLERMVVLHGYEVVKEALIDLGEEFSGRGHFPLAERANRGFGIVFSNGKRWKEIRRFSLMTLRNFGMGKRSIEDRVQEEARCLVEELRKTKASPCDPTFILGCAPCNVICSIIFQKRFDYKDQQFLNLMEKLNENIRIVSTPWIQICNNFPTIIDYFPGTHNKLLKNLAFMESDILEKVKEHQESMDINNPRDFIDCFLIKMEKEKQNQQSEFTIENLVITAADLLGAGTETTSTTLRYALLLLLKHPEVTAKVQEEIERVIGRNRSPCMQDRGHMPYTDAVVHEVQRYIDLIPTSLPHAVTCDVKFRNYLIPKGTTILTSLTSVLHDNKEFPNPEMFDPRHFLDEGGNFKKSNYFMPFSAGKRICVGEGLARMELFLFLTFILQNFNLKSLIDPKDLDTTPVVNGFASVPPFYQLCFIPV
CYP2C19 act – human CYP2C19 activators, primary screen, biochemical, luminescence | Cytochrome P450 2C19 (Homo sapiens), P33261 | recombinant CYP2C19, luciferin-H EGE luminescence; active compounds read high; 0 = fully inhibited enzyme, 1 = untreated enzyme | activation factor at 5 µM | 96,000 tested, under 10 active | AID 1025, 2008;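 active = activation factor of at least 2 at 5 µM in the primary screen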;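 note: 0 = wells with 2.5 mM tranylcypromine and 1 = vehicle-only wells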
CYP2C9 act – human CYP2C9 activators, primary screen, biochemical, luminescence. Cytochrome P450 2C9 (Homo sapiens), P11712. recombinant CYP2C9, luciferin-H conversion; active compounds read high; factor 1 = untreated enzyme, 0 = blocked. activation factor at 5 µM. hit rate 1.4% among 96,000. AID 1024, 2008;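 active = activation factor of 2 or more for CYP2C9 at a 5 µM dose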;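 note: 0 = sulfaphenazole-blocked wells and 1 = vehicle-only wells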
Starred values were filed as active, the others as inactive; . = no result shown. Cut-off read from the data, not from the text of the source, unless noted: active = inhibition above about 30%; inactive = the rest.

SMILES | CYP2C9 inh | PostGolgi yeast | PostGolgi ctrl | CYP2C19 inh | CYP2C19 act | CYP2C9 act
COc1ccc(OC)c(S(=O)(=O)N2CCc3ccccc32)c1 | -21.3 | -6.3 | 6.1 | 76.8* | 0.2 | 1.2
COC(=O)c1cn(-c2ccccc2)nc1C(=O)OC | -0.8 | -4.2 | -0.4 | 7.4 | 0.9 | 1
O=C(Nc1ccc(S(=O)(=O)N2CCCC2)cc1)N1c2ccccc2Sc2ccccc21 | 74.3* | -2.9 | 17.8 | 8.4 | 0.9 | 0.3
COC(=O)c1cc(NC(=O)CN2C(=O)CSC2=O)ccc1Cl | 68.8* | 0.7 | 5.3 | 38.5 | 0.6 | 0.3
O=c1oc2ccccc2cc1-c1nc(-c2cccs2)cs1 | 29.5 | 6.7 | 7.2 | -5.0 | 1.1 | 0.7
Cc1nc(CN2CCN(C(=O)c3ccc(C(C)(C)C)cc3)CC2)cs1 | 49.6 | 4.4 | 1.0 | 39.3 | 0.6 | 0.5
COc1ccc(CCNC(=O)C2CCCN(C(=O)N(C)C)C2)c(OC)c1 (stereo unspecified) | -6.6 | -3.3 | 0.6 | -3.3 | 1 | 1.1
CC(C)CN(CC(C)C)C1=N/C(=C\c2ccco2)C(=O)N1c1ccccc1 | 1.8 | -0.3 | 4.1 | 9.2 | 0.9 | 1
CCCn1c2c(c(O)c(C(=O)Nc3ccc(OCC)cc3)c1=O)CCCC2 | 52.4* | 0.9 | 7.4 | -1.8 | 1 | 0.5
Cc1ccc(COc2ccc(Br)cc2/C=N/O)cc1 | 27.3 | 18.8 | 43.7* | 8.4 | 0.9 | 0.7
CCc1ccc(NC2=NCC(=O)N2Cc2ccc3c(c2)OCO3)cc1 | 57.5* | -5.1 | 3.0 | 36.1 | 0.6 | 0.4
COc1ccc(C2C=C(c3cccs3)Nc3nc(CCCO)nn32)cc1 (stereo unspecified) | 47.2 | 9.3 | 44.9* | 18.1 | 0.8 | 0.5
Cc1c(Cl)cccc1-n1c(SCC(=O)NCc2cccs2)nnc1-c1ccncc1 | 76.6* | 4.5 | -5.7 | 96.8* | 0 | 0.2
COC(=O)[C@H](Cc1ccccc1)NC(=O)N1CCN(Cc2ccccc2)CC1 | -8.4 | 3.1 | 7.1 | 10.3 | 0.9 | 1.1
Fc1ccccc1CSc1nnc(-c2cccs2)o1 | 80.1* | 1.9 | -3.0 | 85.1* | 0.1 | 0.2
CN1CCc2c(sc3c2C(=O)NC(c2ccco2)N3)C1 (stereo unspecified) | -4.7 | 1.6 | -6.1 | -2.6 | 1 | 1
CCOC(=O)c1c(NC(=O)CSc2nnc(Cc3ccccc3)o2)sc(C(C)=O)c1C | 52.1* | 0.8 | 9.8 | 39.1 | 0.6 | 0.5
O=C(Cc1c(C(=O)O)[nH]c2ccccc12)NCCN1CCN(c2ccccc2F)CC1 | 8.4 | 5.1 | 26.4 | 4.3 | 1 | 0.9
CCC(C)(C)n1nnnc1C(c1cc2ccc(OC)cc2[nH]c1=O)N1CCCCC1 (stereo unspecified) | 19.0 | -4.1 | 1.5 | -2.0 | 1 | 0.8
Cc1c(Br)c(=O)[nH]c(=O)n1COCc1ccccc1 | 7.6 | 3.0 | -0.4 | 10.8 | 0.9 | 0.9
O=C(c1ccc(Cl)s1)N1CCN(c2ccccc2)CC1 | . | 2.1 | 1.4 | . | . | .
O=C(Cn1nc(C(=O)O)c2ccccc2c1=O)NCCC1=CCCCC1 | 22.6 | 6.5 | 13.4 | 57.7* | 0.4 | 0.8
O=C1CC(N(O)c2ccccc2)C(=O)N1Cc1ccccc1 (stereo unspecified) | 1.2 | 1.1 | 1.7 | 78.1* | 0.2 | 1
CC(=O)c1ccc(-c2nc3ccccc3n2C)o1 | 27.8 | 2.5 | -3.5 | 60.6* | 0.4 | 0.7
Cn1c(=O)c2c(nc(N3CCc4ccccc4C3)n2Cc2ccccc2F)n(C)c1=O | . | 8.8 | 47.2* | . | . | .
SMILES | CYP2C9 inh | PostGolgi yeast | PostGolgi ctrl | CYP2C19 inh | CYP2C19 act | CYP2C9 act
CCOc1ccc(-c2nc(CSCC(=O)NCCN3CCOCC3)c(C)o2)cc1 | 24.7 | 3.7 | 8.4 | 31.5 | 0.7 | 0.8
CCN(Cc1ccccc1)S(=O)(=O)c1ccc(S(=O)(=O)N2CCN(C)CC2)cc1 | 9.2 | -7.5 | 5.7 | 4.8 | 1 | 0.9
COc1ccccc1CN1C(=O)CN(C2CCCC2)C(=O)C1c1ccc(F)cc1 (stereo unspecified) | 24.1 | 9.2 | 10.8 | 21.3 | 0.8 | 0.8
CCOC(=O)N1CCN(C(=O)C(CC)n2nc(C)c3sc4ccccc4c3c2=O)CC1 (stereo unspecified) | 58.5* | -2.0 | 27.5 | 8.6 | 0.9 | 0.4
CCOC(=O)C(C)Oc1ccsc1C(=O)OC (stereo unspecified) | 14.4 | 6.0 | 18.5 | 2.4 | 1 | 0.9
CCCCN(CCCC)CC(O)CN1C(=O)NC(C)(C)C1=O (stereo unspecified) | -23.4 | 4.7 | 1.9 | -21.2 | 1.2 | 1.2
N#CC1=C(N)N(c2ccccc2)C2=C(C(=O)CCC2)C1c1ccsc1 (stereo unspecified) | 30.4 | 1.6 | -1.2 | 16.5 | 0.8 | 0.7
CCN(Cc1ccccc1)CC(O)COc1ccccc1 (stereo unspecified) | 12.1 | 4.0 | -4.8 | 44.0 | 0.6 | 0.9
CN1CCN(S(=O)(=O)c2cccc(S(=O)(=O)c3ccc(Cl)cc3)c2)CC1 | -113.8 | -5.4 | 0.9 | -9.3 | 1.1 | 2.1*
Cc1cc(OC(=O)N2CCOCC2)cc(C)c1Cl | -25.1 | 11.3 | 10.2 | 6.4 | 0.9 | 1.3
CCOc1ccc(NS(=O)(=O)c2ccc(OC)c(C)c2)cc1 | 91.8* | 0.2 | 3.2 | 93.2* | 0.1 | 0.1
CCOc1ccc(S(=O)(=O)N2CCN(S(=O)(=O)c3ccc(OCC)cc3)C(C)C2)cc1 (stereo unspecified) | 21.8 | . | . | 19.3 | 0.8 | 0.8
Cc1nn(Cc2ccccc2Cl)c(C)c1N | 7.5 | 6.7 | 8.2 | 74.6* | 0.3 | 0.9
c1ccc(CNn2c(N3CCOCC3)nc3ccccc32)cc1 | 5.2 | -0.3 | -1.9 | 69.5* | 0.3 | 0.9
COc1cc(C(=O)N2CCN(C(=O)COc3ccc4ccccc4c3)CC2)cc(OC)c1OC | 35.0 | 9.1 | 6.9 | 18.3 | 0.8 | 0.7
CCN(CC)C(=O)Oc1ccc(NC(C)=O)cc1 | -12.4 | 19.9 | 9.7 | -12.3 | 1.1 | 1.1
COCCn1nnnc1C(C(C)C)N1CCOCC1 (stereo unspecified) | 0.8 | 5.2 | 39.9* | -8.0 | 1.1 | 1
CCNC(=O)CC1SC(=Nc2ccccc2C)N(C)C1=O (stereo unspecified) | . | 6.5 | 4.2 | . | . | .
CCc1nnc(NC(=O)c2cc(-c3ccccc3)nn2-c2ccccc2)s1 | 6.6 | 13.8 | 8.4 | 6.5 | 0.9 | 0.9
O=C(O)c1ccc(Cn2cc(Cl)cn2)cc1 | 6.3 | -3.0 | 0.6 | 14.2 | 0.9 | 0.9
CCCC1(C(=O)O)NC(c2cccc(OC)c2O)C2C(=O)N(c3ccccc3)C(=O)C21 (stereo unspecified) | -9.7 | 0.8 | 5.7 | -3.6 | 1 | 1.1
CCCn1c2c(c(O)c(C(=O)Nc3nccs3)c1=O)CCCC2 | -14.7 | 22.0 | 24.1 | 1.8 | 1 | 1.1

Bioassay records: PubChem, several laboratories
